# ChEMBL document CHEMBL1157539, “Thousands of chemical starting points for antimalarial lead identification” (Nature, 2010)
# Test system: Plasmodium falciparum
# Test: GSK_TCMDC: Inhibition of Plasmodium falciparum 3D7 in whole red blood cells, using parasite LDH activity as an index of growth. Test compounds present at 2uM
# Assay type: functional
row,SMILES,Inhibition [%]
1,Cc1ccc2nc(-c3ccc(/C=C/C(=O)NC4CCN(Cc5ccccc5)CC4)cc3)[nH]c2c1C,100
2,Cc1[nH]c(C)c(-c2ccc(Br)cc2)c(=O)c1Cl,94
3,O=C(O)C(F)(F)F.S=C(Nc1cccc(Cl)c1)NC1CCN(c2ccnc3cc(Cl)ccc23)C1 (stereo not given),100
4,COc1ccc(NC(=O)c2ccc(Br)c(C)c2)cc1N1CCN(CCCCc2ccccc2)CC1.O=C(O)C(=O)O,88
5,CCNc1cc(C)nc(Nc2ccc(C)cc2)n1,100
6,O=C(O)C(F)(F)F.c1cc(CNCC2CCN(CC3CCCCC3)CC2)cc(-n2ccnc2)c1,100
7,CO/C(=C\C=C\c1cc2cc(Cl)c(Cl)cc2[nH]1)C(=O)NCCCNCCN(C)c1ccccc1,100
8,Cc1n[nH]c2ccc(-c3cc(OC[C@@H](N)Cc4ccccc4)cnc3-c3cc4ccccc4s3)cc12.O=C(O)C(F)(F)F,99
9,CN1CCCc2ccc(NC(=O)Nc3ccc(-c4ccccc4)cc3)cc2C1,97
10,CC(CNC(=O)[C@H]1CNCCN1C(=O)CCCc1ccccc1)c1ccccc1.O=C(O)C(F)(F)F (stereo not given in full),94
11,O=C(NCCc1ccc(F)cc1)c1ccc(N2CCN(c3ccncc3)CC2)nc1.O=C(O)C(F)(F)F,88
12,O=C(/C=C/c1ccc(Cl)c(Cl)c1)NCCCCCN1CCC(c2c[nH]c3c(-c4ccccc4)cccc23)CC1,99
13,Brc1ccc(C=NNc2nc3ccccc3[nH]2)cc1,100
14,Cc1cc(N(C)C)nc(Nc2ccc(NC(=O)Nc3ccccc3)cc2)n1,100
15,COc1cc(C(=O)N2CCOC(CCN3CCC(c4ccc(Cl)cc4)CC3)(c3ccc(Cl)c(Cl)c3)C2)cc(OC)c1OC (stereo not given),91
16,O=C(Nc1ccc(OC(F)(F)F)cc1)NC1CCN(c2ccnc3ccccc23)C1.O=C(O)C(F)(F)F (stereo not given),100
17,Cl.Cn1ncc2c3c(CCN4CCC(NCc5cc6c(cn5)OCCO6)CC4)c(Cl)cnc3ccc21,95
18,COc1ccc(CSC2CCCCC23NC(=S)NC3=S)cc1 (stereo not given),97
19,Br.CC1(C)NC(N)=NC(=N)N1OCCCOc1cccc2ccccc12,95
20,CCCCn1c(-c2ccco2)nc2c(c(=O)c3ccccc3n2C)c1=O,87

row,SMILES,Inhibition [%]
1,COc1ccc(CNC2Cc3ccccc3C2)cc1-c1ccc(S(=O)(=O)NCCN2CCCC2)s1.O=C(O)C(F)(F)F,100
2,COc1cc2nc(NCCc3ccccc3)nc(NCc3cc(C)no3)c2cc1OC,99
3,COc1ccc(NC(=O)Nc2ccc(-c3ccncc3)c(Cl)c2)cc1N1CCN(C)CC1,98
4,CN1CCN(c2ncnc3ccc(NC(=O)Nc4ccc(Cl)c(Cl)c4)cc23)CC1,100
5,O=S(=O)(c1cccc(Cl)c1F)N(CCC(O)(C(F)(F)F)C(F)(F)F)Cc1cccc(O)c1,100
6,COc1ccc(-n2ncc(C(=O)N3CCC4(C3)C(=O)N(c3ccccc3)c3ccccc34)c2C)cc1 (stereo not given),88
7,CN(C)CCOc1cc(NC(=O)c2ccc(-c3ccc(Cl)cc3Cl)cc2)ccc1-c1ccccc1,98
8,Cc1ccc2c(Cl)c(C(=O)N3CCCc4ccccc43)sc2c1,99
9,Cc1nc(C)c(CC(=O)Nc2cccc(-c3cccc(-c4nc5cccc(C)c5[nH]4)c3)c2)s1,92
10,CN(CCC(O)c1ccc(Cl)c(Cl)c1)CC1CC1C(=O)c1ccccc1 (stereo not given),98
11,O=C(O)c1ccc(NC(=O)C2CC(=O)N(Cc3ccc(Cl)cc3)C(=Nc3ccc(Cl)cc3)S2)cc1 (stereo not given),99
12,CC(=O)c1sc2ccccc2c1O,91
13,Cc1ccc(CN2CCCN(Cc3cccc(NC(=O)c4cc5ccccc5s4)c3)CC2)cc1.O=C(O)C(F)(F)F,87
14,CNC(=O)CC(=O)NCCc1ccc(Cl)cc1,99
15,COc1cc(Cc2cnc(N)nc2N)ccc1OCc1ccc(-c2csnn2)cc1,97
16,COc1ccc(C(=O)CCC(=O)N(Cc2ccc(-c3ccc(CNCCc4ccc(S(C)(=O)=O)cc4)cn3)cc2)C2CCN(Cc3ccccc3)CC2)cc1F.O=C(O)C(F)(F)F,99
17,COc1ccc2c(ccc3c2ncc2c(=O)n(-c4ccccc4)[nH]c23)c1,95
18,CCNc1cc(C)nc(Nc2ccc(NC(=O)c3ccccc3)cc2)n1,100
19,COc1ccc(Nc2nccc(NCCNC(=O)c3cc4ccccc4s3)n2)cc1,98
20,Cn1nccc1C(=O)NCCNCc1cccc(-c2ccc(-c3nc4cc(C(F)(F)F)ccc4[nH]3)cc2)c1.O=C(O)C(F)(F)F,100
